Many of the other results were omitted from the sample, so hits are more common in it than they were.
Six1-Eya2 blk – Six1/Eya2 interaction inhibition | hit rate 0.56% among 360,000 | Q15475+O00167 | AID 651725 | AlphaScreen GST-Six1/His-Eya2 binding, biochemical; stronger effect = lower value | activity change, % (concentration not given with the values); in the data active = activity change below about -65%; inconclusive = mostly about -30% to -63%
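GST-Six1 + His-Eya2 (5X stock: 250/500 nM); Tris pH 8.0, 300 mM NaCl, 0.05% BSA, 0.02% Tween 20; GSH donor/Ni acceptor beads; 1 h 37 °C dark; AlphaScreen readout.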
Eya2 phos inh – blocks the phosphatase activity of human Eya2; O00167; recombinant Eya2, OMFP fluorescence dephosphorylation (OMFP is methylfluorescein phosphate); Potency, µM (top dose mostly 76.9 µM), without a hit: top-dose activity, negative = inhibition, hits mostly inhibitors; hit rate 0.006% among 330,000; note: potency is the fitted concentration of half-maximal effect
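Eya2 (0.2 uM) preincubated 10 min at ambient with compound, then OMFP substrate added at 50 uM; 10 min reaction in 50 mM HEPES pH 7.5, 50 mM NaCl, 5 uM MgCl2, 0.05% BSA, 1 mM DTT. Fluorescence read at Ex 485/Em 525 nm.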
JMJD2E inh – JMJD2E (human) inhibition; B2RXH2; JMJD2E catalytic domain, FDH-coupled NADH fluorescence (FDH is formaldehyde dehydrogenase); Potency, µM (titrated, usually from 57.1 µM), for the others: at the top dose activity change, negative = inhibition, actives largely listed as inhibitors; hit rate 1.6% among 230,000; active = well fitted inhibition curve with a large enough effect, not every such curve was filed as active; inconclusive = small, poorly fitted or top-dose-only effect, or another doubt; inactive = no such curve, though single readings can be large or run the other way;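 note: potency is the fitted concentration of half-maximal effect; 0% = wells with enzyme and -100% = buffer wells without enzyme; nearly all actives have a fitted effect of over 50% in size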
CtBP-E1A blk – CtBP/E1A binding inhibition; AlphaScreen GST-E1A/His-CtBP binding, 1536-well; stronger effect = lower value; activity change, % (no concentration beside the values); hit rate 0.49% among 340,000; AID 651724; in the data active = activity change below about -65%; inconclusive = mostly about -30% to -63%
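Protein mix (5X: 125 nM each GST-E1A, His-CtBP) was incubated with pinned compound 2 h at 37 deg C in dark, in 50 mM Tris pH 8.0 buffer with 300 mM NaCl. Glutathione donor and nickel acceptor beads followed; AlphaScreen signal read after 1 h.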
Apoferritin bind – binds horse apoferritin like a general anesthetic; P02791; apoferritin/1-aminoanthracene competitive binding, fluorescence; Potency, µM (series often up to 77.5 µM), for inactives: at the highest dose activity change, negative = displacement, hits mostly inhibitors; hit rate 0.074% among 350,000; AID 485281; note: potency is the fitted concentration of half-maximal effect; nearly all actives have a fitted effect of over 20% in size
Target sequence (P02791 2-175 limits assumed): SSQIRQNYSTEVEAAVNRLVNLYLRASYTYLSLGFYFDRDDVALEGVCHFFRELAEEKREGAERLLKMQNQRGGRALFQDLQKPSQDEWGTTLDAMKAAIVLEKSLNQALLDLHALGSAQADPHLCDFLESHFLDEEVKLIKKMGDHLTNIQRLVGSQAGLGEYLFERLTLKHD
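Read-out: endpoint 1-AMA fluorescence, excitation 380 nm and emission 535 nm, after compounds sit 10 min at room temperature with 10 uM horse-spleen apoferritin in 50% saturated 1-AMA/PBS. Values come from four-parameter Hill fits.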
GALK inh – blocks human galactokinase activity; AID 1868; hit rate 0.007% among 270,000; Purified GALK, Kinase-Glo residual ATP luminescence; Potency, µM (titrated, usually from 57.5 µM), for inactives: top-dose activity change, negative = inhibition, usual class: inhibitors; note: potency is the fitted concentration of half-maximal effect
Target sequence (P51570 whole entry, looked up): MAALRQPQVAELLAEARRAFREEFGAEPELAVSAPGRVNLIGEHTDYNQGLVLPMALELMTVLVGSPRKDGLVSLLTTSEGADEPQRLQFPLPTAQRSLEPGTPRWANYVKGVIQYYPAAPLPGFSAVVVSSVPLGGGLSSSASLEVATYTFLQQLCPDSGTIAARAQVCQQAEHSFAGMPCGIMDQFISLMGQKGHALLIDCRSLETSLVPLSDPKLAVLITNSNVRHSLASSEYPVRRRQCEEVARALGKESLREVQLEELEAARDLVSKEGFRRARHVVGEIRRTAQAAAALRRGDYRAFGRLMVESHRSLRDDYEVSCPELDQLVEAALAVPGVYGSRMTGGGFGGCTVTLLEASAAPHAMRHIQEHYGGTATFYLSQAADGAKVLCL
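GALK at 5 nM final was combined with compound, 35 uM ATP and 100 uM galactose in HEPES pH8.0 with MgCl2 and DTT. The reaction ran one hour at room temperature before luminescent ATP detection.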
* = called active by the depositor; ? = inconclusive; . = no result given; ! = a repeat was not active. Unless noted, calls come from the whole dose curve; as a rule, active = well fitted curve in the direction sought with a large enough effect; inconclusive = small, poorly fitted or top-dose-only effect, or another doubt; inactive = no such curve, though single readings can be large; an effect the other way counts as inactive or inconclusive. Unless noted, % is set by controls: 0 for no effect and ±100 for the full control effect.

SMILES	Six1-Eya2 blk	Eya2 phos inh	JMJD2E inh	CtBP-E1A blk	Apoferritin bind	GALK inh
O=[N+]([O-])c1ccccc1Nc1ccccc1[N+](=O)[O-]	-25.3	.	.	1.9	.	.
COc1cc(OC)c2c(c1C(CCN1CCOCC1)c1ccc(N(C)C)cc1)OC(=O)CC2c1ccc(N(C)C)cc1 (stereo not given)	-79.8*	-8.7%	-21.6%	?	-5.2%	-0.1%
Cc1nc(N)sc1-c1csc(Nc2ccccc2)n1	?	-11.6%	-0.8%	?	-10.6%	-1.4%
COc1cc(/C=C(\C#N)C(=O)NC(C)C)ccc1OCc1ccc(C(=O)O)cc1	-0.9	7.4%	-28.5%	-73.2*	-9.4%	-6.8%
Cc1cc(NS(=O)(=O)c2ccc(Nc3nc(-c4sc(N)nc4C)cs3)cc2)no1	-90.8*	12.9%	6.5%	-90.4*	-11.6%	-2.3%
CC(=O)N(C)c1ccc(N2CCOCC2)c2c1C(=O)c1ccccc1C2=O	13.8	.	.	17.2	.	.
CSc1nc2sc3c(c2c(=O)n1-c1ccc(F)c(Cl)c1)CCN(C(C)=O)C3	.	.	.	.	-2.6%	.
C=CCOC(=O)N[C@@H](CCc1ccccc1)C(C(C)=O)C(C)=O	.	.	5.3%	.	.	.
Oc1ccc(/C=N/NC(=S)Nc2cccnc2)cc1O	-23.4	-6.1%	15.8µM*	-6.4	-6.8%	1.8%
N#C/C(=C\c1ccc(OC(=O)c2ccc(Br)s2)cc1)c1nc2ccccc2[nH]1	?	1.4%	17.8µM*	36.0	1.9%	-2.5%
CC(=O)N[C@@H](CS)C(=O)O	-4.4	3.4%	25.1µM*!	5.2	1.1%	4.4%
COc1ccc(N/C=C/c2nc(SC)nnc2C)cc1	-72.2*	-7.2%	-14.6%	-85.2*	?	2.1%
C[C@@H]1OC(Oc2ccccc2-c2cc(=O)c3c(O)cc(O)c([C@@H]4O[C@H](CO)[C@@H](O)[C@H](O)[C@H]4O)c3o2)[C@H](O)[C@H](O)[C@H]1O (stereo not given in full)	.	.	.	.	2.3%	.
O=S(=O)(c1ccc(N2CCOCC2)c(Cl)c1)N1CCOCC1	6.1	3.9%	.	9.5	72.6%	1.4%
C[C@@H](N)CCCP(=O)(O)O	.	.	.	.	5.2%	.
COc1cc(/C=C(\C#N)C(=O)NC2CCCCC2)ccc1OCc1ccc(C(=O)O)cc1	?	4.3%	-3.7%	-93.4*	-13.1%	-0.5%
Nc1nnc(SCc2ccccc2Cl)s1	6.4	.	5.3%	5.6	11.2µM*	1.5%
Cc1c(-c2nc(-c3ccc4c(c3)[nH]c(=O)n4C)no2)cccc1[N+](=O)[O-]	.	.	.	.	57.5%	.
COc1cccc(/C=N/Nc2ncnc3scc(-c4ccccc4)c23)c1O	-92.6*	-3.4%	14.1µM*	-4.6	4.5%	.
CCC(=O)N1CCc2cc(CNS(=O)(=O)c3ccccc3F)ccc21	.	.	.	.	-4.1%	.
Oc1ccc(-c2nc(-c3ccc(O)c(O)c3)cs2)cc1	-21.5	-4.9%	28.2µM*	?	-6.2%	4.9%
Nc1[nH]n(-c2ccccc2)c(=O)c1N=Nc1ccc2c(c1)OCCO2	-68.7*	-14.8%	-1.6%	-0.1	-20.6%	15.0%
CCc1sc(C(=O)Nc2nc(-c3ccccn3)cs2)cc1C	-67.5*	-2.3%	.	-89.7*	.	.
COc1cc(NC(=O)COc2ccc(-n3ccnc3)cc2)cc(OC)c1	9.3	3.7%	-9.8%	-0.6	-3.0%	7.1%
COC(=O)CSc1nnc(CNc2nc(-c3ccccc3)cs2)n1C	?	3.3%	-0.5%	-26.6	-4.1%	0.4%
SMILES	Six1-Eya2 blk	Eya2 phos inh	JMJD2E inh	CtBP-E1A blk	Apoferritin bind	GALK inh
COc1ccc2oc3cc(NCCN(C)C)ccc3c(=O)c2c1	-70.3*	.	.	-74.6*	.	.
C=C(C)C(=O)OC[C@@H]1CCC[N@+]2(C)CCCCC12 (stereo not given in full)	.	.	-28.1%	.	.	.
CCc1n(CC(O)COCC2CC=CCC2)c2ccccc2[n+]1C (stereo not given)	4.1	3.2%	11.2µM*	6.5	-5.8%	0.5%
CCOCCCn1c(SCC(=O)Nc2cc(C)ccc2C)nc2c(oc3ccccc32)c1=O	.	.	.	.	1.5%	.
COc1ccc(OCC(=O)OCC(=O)NC2CCCCC2C)cc1 (stereo not given)	1.5	-2.9%	.	.	.	.
C=CCn1c(N/N=C/c2ccc(O)cc2)nc2ccccc2c1=O	-2.4	-2.7%	-7.5%	-2.4	-19.0%	-4.0%
O=[N+]([O-])O[C@H]1CO[C@H]2[C@@H]1OC[C@H]2O	.	.	.	.	-0.9%	.
CCOC(=O)c1ccc(NC(=O)c2cc(=O)c3cc(CC)ccc3o2)cc1	.	.	.	.	-1.3%	.
COc1ccccc1N1CCN(C(=O)c2ccc(Nc3nc4ccccc4n4nnnc34)cc2)CC1	.	.	.	.	1.5%	.
COc1cccc(/C=N/Nc2nccnc2Cl)c1O	-79.5*	-0.5%	?	-92.7*	57.6%	13.6%
COC(=O)c1ccc(C(NC(=O)OCc2ccccc2)/C(=C/[C@@H](C)C(=O)N[C@@H](CO)Cc2ccccc2)c2cccnc2)cc1 (stereo not given in full)	.	.	-0.4%	.	?	.
O=C(/C=C\c1ccccc1)Oc1cccc2cccnc12	-67.3*	-10.1%	-19.2%	.	-16.1%	4.6%
Cc1ccc(C(=O)Oc2ccc([N+](=O)[O-])cc2)cc1S(=O)(=O)N1CCCCCC1	-84.7*	6.3%	-2.1%	-3.6	-0.3%	-0.6%
Cc1cc(C)c(NC(=O)COC(=O)c2cccc3c2C(=O)c2ccccc2C3=O)c(C)c1	?	7.4%	-5.5%	?	-9.1%	1.7%
CN(C)CCOc1cccc(Cl)c1	4.5	14.2%	22.4µM*	-11.3	0.9%	1.4%
O=[N+]([O-])c1cccc(COc2ncnc3cc([N+](=O)[O-])ccc23)c1	-71.9*	19.0%	-6.8%	-88.1*	4.3%	.
O=[N+]([O-])c1ccc(-[n+]2nc(-c3ccccc3)nn2-c2ccccc2)cc1	-81.7*	-8.3%	.	-91.6*	-7.7%	-0.1%
Cc1ccc2c(CN3CCN(C(=O)c4ccc(F)cc4)CC3)cc(=O)oc2c1	.	.	.	.	-23.3%	.
CCOC(=O)C(C)Sc1nc(-c2ccccn2)ncc1OC (stereo not given)	-91.1*	-12.8%	?	.	-6.3%	0.2%
COc1ccc(Cc2nnc(N/N=C/c3ccc(Br)cc3)[nH]c2=O)cc1OC	-0.6	-23.0%	7.6%	3.7	-13.0%	3.4%

Bioassay records (PubChem)
